Nrf2 ARE act = qHTS of Nrf2 Activators. actives 0.31% (n = 410,000). Potency, µM (doses to about 46.1 µM), most hits filed as activators. AREc32 ARE-luciferase reporter (MCF7-derived line), luminescence, 24 h; further: nearly all actives have a fitted effect of over 65% in size
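AREc32_Fluc, 1000 cells/well, OPTI-MEM + 5% FBS, o/n 37 deg C 5% CO2; 23 nL cpd by pin tool, 24 hr; Steady-Glo 30 min RT, luminescence.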
IDH1 R132H inh = qHTS for Inhibitors of mutant isocitrate dehydrogenase 1 (IDH1): qHTS; IDH1-R132H enzyme, NADPH consumption, diaphorase/resazurin fluorescence; AID 602179, 2012; actives 0.093% (n = 390,000); Isocitrate dehydrogenase [NADP] cytoplasmic (Homo sapiens), O75874; Potency, µM (doses to about 76.6 µM), usual class: inhibitors; further: nearly all actives have a fitted effect of over 65% in size
Target sequence (O75874 whole entry R132H, stated change not applied): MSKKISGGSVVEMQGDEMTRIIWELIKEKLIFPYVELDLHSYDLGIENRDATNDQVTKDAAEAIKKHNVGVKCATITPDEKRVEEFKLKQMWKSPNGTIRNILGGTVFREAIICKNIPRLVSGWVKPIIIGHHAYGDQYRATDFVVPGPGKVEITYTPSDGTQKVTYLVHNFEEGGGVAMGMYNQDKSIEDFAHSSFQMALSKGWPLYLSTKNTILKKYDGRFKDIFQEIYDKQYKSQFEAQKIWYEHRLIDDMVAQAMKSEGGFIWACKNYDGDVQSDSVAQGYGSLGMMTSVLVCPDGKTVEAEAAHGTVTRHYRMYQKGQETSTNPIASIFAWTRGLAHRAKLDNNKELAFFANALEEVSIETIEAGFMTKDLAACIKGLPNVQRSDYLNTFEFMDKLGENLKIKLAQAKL
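IDH1-R132H (0.5 ug/mL) preincubated 30 min with compound, then NADPH (0.016 mM) and alpha-KG (2 mM) added; 80 min at RT, pH 7.5. Remaining NADPH coupled via diaphorase/resazurin to fluorescence (540/590 nm); concentration-response curves normalized to no-enzyme control.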
Nrf2 block = Nrf2 qHTS screen for inhibitors; A549 ARE-Fluc reporter, luciferase luminescence, 18-24 h; AID 504444, 2011; Potency, µM (doses to about 46 µM), usual class: inhibitors; actives 2.1% (n = 360,000); further: nearly all actives have a fitted effect of over 60% in size
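Reporter: ARE-Fluc in A549. Exposure: 18-24 h, 37 °C, 5% CO2, 5% FBS OPTI-MEM. Readouts: fluorescent cytotoxicity (CellTiter-Fluor), then luminescent Nrf2 signal after BugLite.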
ELG1 DNA repair = qHTS screen for small molecules that inhibit ELG1-dependent DNA repair in human embryonic kidney (HEK293T) cells expressing luciferase-tagged ELG1; actives 2.3% (n = 330,000); HEK293T ELG1-luciferase reporter, luminescence, 16 h; DNA damage induced by 5-fluorouridine; Potency, µM (doses to about 46.1 µM), most hits filed as inhibitors; further: nearly all actives have a fitted effect of over 55% in size
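Overnight (16 hr) co-exposure of 2,000 cells/well to 5-fluorouridine and compound at 37 °C preceded detection. Luciferase was quantified via ONE-Glo luminescence; loss of signal denotes inhibition.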
A549 viability = Nrf2 qHTS screen for inhibitors: counterscreen for cytotoxicity | A549 ARE-Fluc cells, CellTiter-Fluor viability, 18-24 h | Potency, µM (highest dose often 46 µM), actives largely listed as inhibitors | actives 0.16% (n = 390,000) | AID 504648, 2011
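A549 ARE-Fluc cells in 5% FBS OPTI-MEM, 5000 cells/well, rested 2 h then exposed to compounds in concentration-response for 18-24 h at 37 °C. Viability by CellTiter-Fluor fluorescence (Ex 405/Em 525) after 30 min; luciferase luminescence (BugLite, 15 min, RT) read afterwards.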
A number is an active result; – = inactive; ? = inconclusive; · = not tested or not shown; [ ] = dose if it differs, or a comment. An excerpt weighted towards active compounds, which were near 3.8% of everything screened. The call rests on the fitted dose curve; in most records, active means well fitted curve in the direction sought with a large enough effect; inconclusive means small, poorly fitted or top-dose-only effect, or another doubt; inactive means no such curve, though single readings can be large; an effect the other way counts as inactive or inconclusive.

SMILES	Nrf2 ARE act	IDH1 R132H inh	Nrf2 block	ELG1 DNA repair	A549 viability
O=C(C1CCC(CNS(=O)(=O)c2cccc3nsnc23)CC1)N1CC=C(c2ccccc2)CC1 (stereo not given)	–	–	21µM	21µM	–
Cc1[nH]c2ccccc2c1C(=O)CSc1nc2cc(S(=O)(=O)N3CCCCC3)ccc2o1	–	–	?	14.6µM	–
COc1cc(/C=C/C(=O)c2ccc3c(c2)OCCO3)cc(Br)c1OCC(=O)N(C)C	?	–	20.6µM	?	?
CCOC(=O)C1CCN(S(=O)(=O)c2cccc(-c3cn4cc(C)ccc4n3)c2)CC1	–	–	?	?	–
O=C1CSC(c2nn(-c3ccccc3)cc2-c2cc3ccccc3oc2=O)N1Cc1ccco1 (stereo not given)	–	–	–	?	–
O=C(CCN1C(=O)/C(=C\c2ccccc2Cl)SC1=S)N1CCN(c2ccccc2)CC1	–	–	–	–	–
O=C(CCCCn1c(=O)c2ccccc2n(Cc2cccc(F)c2)c1=O)NCCc1ccccc1	–	–	–	·	–
Cn1c(SCc2ccc(F)cc2)nc2ccc(C(=O)NCc3ccc(Cl)cc3)cc21	–	–	15µM	·	–
Cc1ccc(CC(=O)Nc2ccncc2)cc1	–	–	?	–	–
CCc1ccc(NCc2cc3cc4c(cc3n(CC(=O)Nc3ccccc3Cl)c2=O)OCO4)cc1	–	–	–	·	–
COc1ccc(OC)c(NC(=O)CC2C(=O)NCCN2C(=O)c2ccccc2)c1 (stereo not given)	–	–	–	–	–
COc1cccc(-c2nc(C(=O)NCC3CCCO3)cc3c2[nH]c2ccccc23)c1 (stereo not given)	–	–	20.6µM	?	–
COc1ccc(-c2cnc(SCC(=O)Nc3cc(C)on3)n2Cc2ccco2)cc1	–	–	–	?	–
N#Cc1c(NC(=O)CSc2nc(N)cc(=O)[nH]2)sc2c1CCCC2	–	–	15µM	–	–
CC(C)c1ccc(NC(=O)CCn2c(=O)c3cccn3c3ccccc32)cc1	–	–	10.3µM	·	–
CCc1ccc(-n2nc(C)c3c(C(=O)Nc4cc(OC)cc(OC)c4)cc(C)nc32)cc1	–	–	–	·	–
CCC(CC)C(=O)Nc1nnc(S(=O)(=O)N(C)c2cc(C)cc(C)c2)s1	–	–	21µM	·	–
N#Cc1nc(Nc2cc(Cl)cc(Cl)c2)nc(NC2CCCC2)n1	·	·	?	·	–
O=c1c(O)c(-c2ccccc2)oc2cc(O)cc(O)c12	–	–	–	13µM	–
COc1ccc2nc(NC(=O)c3nc(S(=O)(=O)Cc4ccccc4F)ncc3Cl)sc2c1	10µM	–	–	·	?
CCOc1nc(C#N)nc(N2CCOCC2)n1	·	·	–	·	–
Cc1ccc(NC(=O)C2CSC3(C)CCC(=O)N23)cc1S(=O)(=O)N1CCOCC1 (stereo not given)	–	–	–	–	–
CCCNC(=O)c1ccccc1NC(=O)COc1cccc2c1OC(C)(C)C2	–	–	–	15µM	–
Cc1ccc(C(=O)N(C)CCOc2ccccc2)cc1S(=O)(=O)N1CCCCC1	–	–	20.6µM	–	–
O=C(CSc1ncnc2nc[nH]c12)N1CCN(c2ccc(Cl)cc2)CC1	–	–	?	18.4µM	–
SMILES	Nrf2 ARE act	IDH1 R132H inh	Nrf2 block	ELG1 DNA repair	A549 viability
O=C1C2C(c3ccccc3)(C(=O)N1c1ccc(Cl)cc1)C2(c1ccccc1)c1ccccc1 (stereo not given)	–	–	–	6.5µM	–
O=C(CN1CCN(c2ccc(O)cc2)CC1)Nc1ccc2c(c1)OCCCO2	–	–	?	18.3µM	–
CCOC(=O)c1sc(NC(=O)CSc2ncn(-c3ccccc3)n2)nc1C	–	–	–	–	–
CC(=O)c1ccc(N2CCN(c3ncnc4c3nc3n4CCCC3)CC2)cc1	–	–	23µM	·	–
O=C(NC(=S)Nc1cc(C(F)(F)F)ccc1Cl)c1ccccc1	3.2µM	–	?	–	–
CCOC(=O)c1c(-c2ccc(-c3ccccc3)cc2)csc1NC(=O)c1cccc(N2C(=O)CCC2=O)c1	–	–	–	7.3µM	–
Cc1[nH]n2c(=O)cc(-c3ccccc3Cl)nc2c1-c1ccccc1	–	–	18µM	·	–
CN(Cc1ccccc1)C(=O)c1cccc(NC(=O)c2nsc3ccccc23)c1	–	–	·	·	–
COc1ccccc1N(C)S(=O)(=O)c1ccc(C(=O)Nc2cc(OC)c(OC)c(OC)c2)cc1	–	–	?	·	–
CC(=O)Nc1ccc(NC(=O)c2ccc(N(Cc3ccccc3C)S(C)(=O)=O)cc2)cc1	–	–	–	·	–
CCOc1cccc(-c2cc(C(=O)N/N=C/c3ccc(OC)c(CN4CCOCC4)c3)c3ccccc3n2)c1	–	–	–	23.1µM	–
Cc1ccccc1OCCOC(=O)c1cc(S(=O)(=O)N2CCCCC2)ccc1N1CCOCC1	–	–	16µM	?	–
Cc1ccccc1C(=O)Nc1scc(-c2ccc(Br)cc2)c1C(=O)O	–	–	8.2µM	·	–
O=C(c1n[nH]c2ccccc12)N1CCN(S(=O)(=O)c2ccc(Cl)cc2)CC1	–	–	?	–	–
Cc1cc(OC(C)C(=O)N(Cc2ccco2)Cc2ccco2)cc(C)c1Cl (stereo not given)	–	–	–	·	–
CCOC(=O)c1ccc(Nc2c(CC)c(C)nc3ncnn23)cc1	–	–	25.9µM	–	–
CC(=O)c1ccc(OCCNS(=O)(=O)c2ccc(-n3cnnn3)c(C)c2)cc1	–	–	5.8µM	?	–
COc1ccc(S(=O)(=O)N2CCN(CC(=O)Nc3sccc3C(N)=O)CC2)cc1OC	–	–	–	?	–
O=C(Nc1ccc(C(=O)N2CCOCC2)cc1)c1cc(-c2cccnc2)nc2ccc(Br)cc12	–	–	–	9.2µM	–
CCOc1ccc(/C=C/C(=O)c2cc(Br)ccc(=O)c2O)cc1	–	–	16µM	–	–
COc1ccc(C(=O)NC2(C(F)(F)F)C(=O)NC(C)=C2C#N)cc1 (stereo not given)	–	–	–	·	–
C=C1CC2(OC1=O)c1ccccc1CCc1ccccc12	?	?	16µM	·	?
CC(=O)N1c2ccc(Cl)cc2C2OCCC2C1c1ccco1 (stereo not given)	–	–	–	–	–
N#C/C(=C\c1ccc(N2CCOCC2)o1)c1nc2ccccc2[nH]1	–	–	?	?	?
COC(=O)c1c(NC(=O)Cc2coc3cc(C)ccc23)sc2c1CCCC2	–	–	–	·	–
CNC(=O)CSc1nc2cc(S(=O)(=O)Nc3ccc(OC)cc3)ccc2o1	–	–	–	·	–
COc1ccc(-c2cn(-c3ccc(C)cc3)c(S(=O)(=O)CC(=O)Nc3ccccc3)n2)cc1	–	–	–[9.27 µM]	·	?
Cc1ccc(Cl)cc1NC(=O)COC(=O)c1ccccc1O	–	–	–	–	–
Cc1ccc(-c2csc(NC(=O)C3CC(=O)N(c4ccc5c(c4)OCCO5)C3)n2)o1 (stereo not given)	·	·	?	·	–
COCc1ccc(C(=O)NC2CCCc3c2cnn3-c2ccc(C)c(C)c2)o1 (stereo not given)	–	–	15µM	?	–

From PubChem BioAssay
